Sampled rows, rich in hits. Any-hit rate of the full collection: about 10%.
HP1b binding inh = HTS for Inhibitors of HP1-beta Chromodomain Interactions with Methylated Histone Tails | AlphaScreen HP1-beta / biotin-H3K9me3 peptide binding | Potency, µM (series often up to 114 µM), for inactives: top-dose activity change, negative = inhibition, usual class: inhibitors | AID 540317, 2011 | Chromobox protein homolog 1 (Homo sapiens), P83916 | 0.56% of 390,000 active; further: potency means the concentration at half of the fitted maximal effect; nearly all actives have a fitted effect of over 70% in size
Target sequence (P83916 whole entry, looked up): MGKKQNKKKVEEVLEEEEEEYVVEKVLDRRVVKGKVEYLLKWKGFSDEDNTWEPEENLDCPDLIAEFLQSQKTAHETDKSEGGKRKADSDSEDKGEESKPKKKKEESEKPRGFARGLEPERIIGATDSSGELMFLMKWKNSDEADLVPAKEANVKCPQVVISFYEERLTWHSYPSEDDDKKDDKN
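AlphaScreen: HP1-beta (50 nM) preformed 30 min with biotin-H3(1-18)K9me3 peptide (50 nM) in PBS pH 7.4, 0.01% Tween-20. Compound added for 30 min at RT, then streptavidin donor/nickel chelate acceptor beads (10 ug/mL) for 30 min.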
Six1-Eya2 blk = qHTS Assay for Inhibitors of the Six1/Eya2 Interaction; AlphaScreen GST-Six1/His-Eya2 binding, biochemical; hits give low values; 0.56% of 360,000 active; activity change, % (test concentration not listed); Homeobox protein SIX1 (Homo sapiens) + Protein phosphatase EYA2 (Homo sapiens), …; in the data active means activity change below about -65%; inconclusive means mostly about -30% to -63%; further: on the % scale 0 is the no-effect control and ±100 the full control effect
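AlphaScreen with GST-Six1 and His-Eya2 (5X mix: 250 nM and 500 nM), glutathione donor and nickel acceptor beads; buffer 50 mM Tris pH 8.0, 300 mM NaCl, 1 mM TCEP; 1 h at 37 C in the dark.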
BAZ2B block = qHTS Assay for Inhibitors of BAZ2B; Bromodomain adjacent to zinc finger domain protein 2B (Homo sapiens), Q9UIF8; AlphaScreen BAZ2B-H3K14Ac peptide displacement; Potency, µM (top dose mostly 114 µM), for inactives: top-dose activity change, negative = inhibition, most hits filed as inhibitors; 4.4% of 360,000 active; AID 504333, 2011; further: potency means the concentration at half of the fitted maximal effect; on the % scale 0 is the no-effect control and ±100 the full control effect; nearly all actives have a fitted effect of over 60% in size
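In this displacement format the biotinylated H3(5-23) peptide acetylated at Lys14 serves as ligand at 50 nM, with BAZ2B at 50 nM in PBS pH 7.4 containing 0.01% Tween-20. Donor and acceptor beads are 10 ug/mL final.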
G9a inh = qHTS Assay for Inhibitors of Histone Lysine Methyltransferase G9a; Histone-lysine N-methyltransferase EHMT2 (Homo sapiens), Q96KQ7; G9a H3K9 monomethylation, AlphaScreen, 2 h; Potency, µM (series often up to 102 µM), without a hit: at the highest dose activity, negative = inhibition, hits mostly inhibitors; 8.8% of 350,000 active; further: potency means the concentration at half of the fitted maximal effect; on the % scale 0 is the no-effect control and ±100 the full control effect; nearly all actives have a fitted effect of over 75% in size
Target sequence (Q96KQ7 913-1193 limits assumed): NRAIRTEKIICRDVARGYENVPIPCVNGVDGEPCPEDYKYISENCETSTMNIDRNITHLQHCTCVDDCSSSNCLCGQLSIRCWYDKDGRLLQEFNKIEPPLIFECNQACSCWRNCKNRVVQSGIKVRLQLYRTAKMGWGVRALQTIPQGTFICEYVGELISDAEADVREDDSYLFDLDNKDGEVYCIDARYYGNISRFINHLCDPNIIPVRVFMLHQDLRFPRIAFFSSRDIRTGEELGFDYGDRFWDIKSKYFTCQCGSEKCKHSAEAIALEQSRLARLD
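AlphaScreen detection with an anti-monomethyl H3K9 antibody quantified product after a 2 h room-temperature reaction containing 500 nM biotinylated H3K9 peptide, 20 µM SAM and 20 nM enzyme, which had been preincubated 15 min with compound.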
JMJD2A Tudor inh = qHTS Assay for Inhibitors of JMJD2A-Tudor Domain; Lysine-specific demethylase 4A (Homo sapiens), O75164; AlphaScreen JMJD2A-Tudor / H3K4me3 peptide binding; Potency, µM (highest dose often 114 µM), inactives show at the top dose activity change, negative = inhibition, usual class: inhibitors; 4.4% of 390,000 active; further: potency means the concentration at half of the fitted maximal effect; on the % scale 0 is the no-effect control and ±100 the full control effect; nearly all actives have a fitted effect of over 50% in size
CtBP-E1A blk = qHTS Assay for Inhibitors of the CtBP/E1A Interaction; CtBP / adenovirus E1A interaction (AlphaScreen); AlphaScreen GST-E1A/His-CtBP binding, 1536-well; hits give low values; activity change, % (test concentration not listed); 0.49% of 340,000 active; in the data active means activity change below about -65%; inconclusive means mostly about -30% to -63%; further: on the % scale 0 is the no-effect control and ±100 the full control effect
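Homogeneous bead-based format: GST-tagged E1A captured on glutathione donor beads, His-tagged CtBP on nickel acceptor beads; compounds precede bead addition by 2 h at 37 °C.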
Starred values were filed as active, the others as inactive; u = inconclusive; x = no result shown; [ ] = remark or other dose. Unless noted, the call rests on the fitted dose curve; in most records, active means well fitted inhibition curve with a large enough effect; inconclusive means small, poorly fitted or top-dose-only effect; inactive means no such curve, though single readings can be large or run the other way.

SMILES | HP1b binding inh | Six1-Eya2 blk | BAZ2B block | G9a inh | JMJD2A Tudor inh | CtBP-E1A blk
COc1cccc(CNc2ccc3[nH]c(=O)[nH]c3c2)c1OCc1ccccc1 | u | -29.5 | 44.7µM* | x | 39.8µM* | -4.0
CC1(C)Cc2c(ccc3ccccc23)/C(=C/C#N)N1 | -10.7% | u | -11.9% | 50.1µM* | u | -25.1
Cc1ccc(-c2c[n+](CC(=O)Nc3nc(-c4ccc(F)cc4)cs3)c3n2CCC3)cc1 | -18.3% | -10.2 | -36.6% | 44.7µM* | -31.2% | 0.0
O=C(CCCSc1ccccc1)Nc1nc(-c2ccco2)c(-c2ccco2)s1 | 28.2µM* | u | 22.4µM* | u | 39.8µM* | -23.2
COc1ccc(-n2nnnc2Sc2ccc(S(=O)(=O)N3CCOCC3)cn2)cc1 | u | -3.3 | -2.1% | 1.78µM* | 22.4µM* | -1.8
Cc1ccc(S(=O)(=O)c2cn(Cc3ccccc3F)c3cc4c(cc3c2=O)OCO4)cc1 | 46.2% | x | 2.0% | -1.7%[59 µM] | -6.0% | x
CC(=O)N1CCCC1c1nc2ccccc2n1Cc1cc(C)ccc1C (centres undefined) | 27.9% | x | u | -12.7%[59 µM] | -23.2% | x
O=C(C1CC1)N1CCc2cc(Br)cc(S(=O)(=O)N3CCCCCC3)c21 | 36.6% | -7.4 | 4.8% | -37.5% | -8.8% | -7.0
CCOc1cc(C(=O)NCc2ccc(C)cc2)ccc1OCC(=O)N1CCOCC1 | 11.6% | -3.7 | x | 9.5% | 2.1% | 1.2
CCOc1ccc(-n2c(-c3ccco3)nc3c(cnn3-c3ccc(C)cc3)c2=O)cc1 | 28.4% | -7.1 | -15.6% | 7.9% | -14.1% | 4.8
O=C(Nc1ccc(F)c(Cl)c1)N1CCCCCC1 | 38.6% | 2.6 | -3.9% | 21.3% | -10.3% | 2.0
CCOc1ccc(Nc2ccc([N+](=O)[O-])c3nonc23)cc1 | 12.6µM* | 2.3 | 14.1µM* | 25.1µM* | 35.5µM* | x
C[C@@H]1CN([C@H](C)CO)C(=O)CCCn2cc(nn2)CO[C@H]1CN(C)S(=O)(=O)c1ccc(-n2cccn2)cc1 | x | -11.0 | x | x | x | -10.5
CCCc1c(O)nc(SCCN(CC)CC)n(C(=O)c2ccccc2)c1=O | 19.7% | 1.7 | -32.5% | 79.4µM* | -29.7% | 0.0
Cc1cccc(NC(=O)NCCn2c(=O)oc3ccc(C)cc32)c1 | 40.4% | x | 2.0% | 5.2%[59 µM] | -16.4% | x
O=C(C[n+]1cc(-c2ccccc2)n2c1CCCCC2)c1ccc(Br)cc1 | 15.7% | -0.8 | -24.1% | 50.1µM* | -16.8% | -2.8
O=C(Nc1cccc([N+](=O)[O-])c1)c1ccc2nc(N3C(=O)CCC3=O)sc2c1 | 7.2% | -5.0 | u | 11.2µM* | -24.2% | -1.8
Cc1cccc(N(C)C(=O)CSc2nc3ncccc3o2)c1 | 58.5% | x | 6.1% | 14.6%[59 µM] | -3.3% | x
O=C(NNc1ccccc1F)c1ccccc1 | 40.0% | 5.1 | 1.8% | 28.2µM* | -11.0% | 6.7
Cc1ncc(CO)c2c1Oc1nc(-c3ccccc3)nc(SCC(=O)N3CCOCC3)c1C2 | 18.7% | -6.4 | -30.8% | 31.6µM* | -35.9% | -22.0
O=C(CCc1ccccn1)N1CCCC(Nc2ccc(F)cc2)C1 (centres undefined) | 16.5% | 2.1 | -31.4% | x | -22.2% | 3.3
NC(=O)/C=C/C(=O)Nc1ccc(Cl)cc1 | -26.4% | 10.1 | -18.9% | 11.2µM* | -35.3% | 3.5
CCOc1ccc(Br)cc1C(=S)N1CCCC1 | 21.0% | -2.3 | 9.2% | 17.5%[0.501 µM] | 11.9% | x
CC(=C\c1ccco1)/C=C(\C#N)C(=O)NCCc1c[nH]c2ccccc12 | 9.2% | -6.5 | u | 12.6µM* | u | 3.4
COc1cc(OC)c(-c2c3cc(O)c(=O)cc-3oc3cc(O)c(O)cc23)cc1OC | -89.7% | u | 1.12µM* | 10µM* | 1.12µM* | -0.4
SMILES | HP1b binding inh | Six1-Eya2 blk | BAZ2B block | G9a inh | JMJD2A Tudor inh | CtBP-E1A blk
Cc1ccc(-n2cc(CN3CCN(Cc4nccn4C)CC3)c(-c3cccc(C)c3)n2)cc1 | -4.2% | -18.9 | u | u | u | -12.1
Cc1ccccc1Nc1nc(CSc2nnnn2-c2ccccc2)cs1 | 6.3% | -10.4 | -6.2% | 39.8µM* | -25.8% | -7.3
C/C(=N/NC(=O)c1ccncc1)c1cc2ccc(O)cc2oc1=O | 23.6% | -84.6* | 79.4µM* | -4.3%[59 µM] | -32.4% | -5.1
C#CCOCCOCCOCCNc1nc(N2CCN(C(=O)[C@H](CCCCN)n3cc(C(N)CC(C)C)nn3)CC2)nc(N2CCN(C(=O)[C@H](CCC(=O)O)n3cc(C(N)[C@H](C)CC)nn3)CC2)n1 (some centres undefined) | 48.9% | -7.5 | 50.1µM* | -136.4%[59 µM] | 50.1µM* | -5.0
CC(=O)c1ccc2c(c1)N(C)c1ccccc1S2 | 456.3% | 93.3 | 222.9% | 159.8%[59 µM] | 151.2%[57.1 µM] | 81.2
O=c1c2ccccc2c(/C=N/n2cnnc2)c(O)n1-c1ccccc1F | 26.6% | -3.7 | u | 70.8µM* | u | 14.1
COC(=O)N1CC=CC1(C)C(=O)NCc1cc(F)cc(C(F)(F)F)c1 (centres undefined) | 43.9% | 3.4 | 2.8% | 10.3% | -4.1% | 6.0
COc1ccc(N2CCN(C(=O)c3ccccc3Br)CC2)c([N+](=O)[O-])c1 | -21.9% | -15.6 | -30.3% | 56.2µM* | u | -24.4
Cc1ccc(NC(=O)C(C)N2CCCC2)cc1Cl (centres undefined) | 36.2% | 1.8 | -13.9% | -37.1% | -4.9% | 2.2
COc1ccc(CNc2ncc(-c3ccc(Cl)cc3)n2C)c(OC)c1OC | u | 0.6 | u | 70.8µM* | 25.1µM* | 0.0
CCS(=O)(=O)c1ccc2oc(Nc3ccccc3Cl)nc2c1 | 11.2% | -10.3 | -6.0% | -7.8% | -6.1% | -19.3
COc1ccc(-c2c3c([nH]c(=S)c2C#N)CCC3)cc1 | -16.2% | -0.6 | 1.4% | u | 44.7µM* | -1.4
CCn1cnc2cc(NCc3ccc(OC)cc3)ccc21 | 2.1% | -9.1 | u | 8.91µM* | -35.1% | -4.5

Screening data deposited in PubChem by National Center for Advancing Translational Sciences (NCATS).
